{"source": "PubChem BioAssay AID504406", "about": "(Broad Institute, 2011)", "note": "The campaign covered roughly 320,000 compounds. About 190 (0.059%) were called active. For the sample, actives were picked, then their nearest neighbours and some compounds at random. Unmarked numbers belong to inactive results. No stated cut-off is given here; in the data, active means inhibition above about 10% (passing the limit was not always enough); inconclusive means no clear call, values can overlap the other calls.", "data": [{"target": "UDP-galactopyranose mutase (Mycobacterium tuberculosis (strain ATCC 25618 / H37Rv)) (UniProt P9WIQ1)", "sequence (P9WIQ1 whole entry, looked up)": "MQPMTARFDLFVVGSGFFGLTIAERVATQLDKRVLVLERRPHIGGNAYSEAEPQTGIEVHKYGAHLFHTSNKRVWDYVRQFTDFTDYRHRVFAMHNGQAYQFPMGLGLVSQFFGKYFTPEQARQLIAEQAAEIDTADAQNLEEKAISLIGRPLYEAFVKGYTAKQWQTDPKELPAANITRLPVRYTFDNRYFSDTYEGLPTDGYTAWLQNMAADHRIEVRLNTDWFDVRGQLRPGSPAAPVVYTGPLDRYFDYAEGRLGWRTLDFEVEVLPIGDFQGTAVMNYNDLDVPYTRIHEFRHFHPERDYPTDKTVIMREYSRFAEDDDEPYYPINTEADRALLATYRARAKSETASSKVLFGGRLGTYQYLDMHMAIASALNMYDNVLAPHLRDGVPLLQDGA", "assay": "blockers of Mtb UDP-galactopyranose mutase – biochemical, fluorescence polarization, single point, primary screen (AID 504406)", "settings": "purified UGM, fluorescence polarization probe displacement; at 10 µM; hits give high values", "units": {"inhibition": "%"}, "values": [{"smiles": "COc1ccc(S(=O)(=O)N2CCN(C(=O)c3cc(C)oc3C)CC2)cc1", "inhibition": -0.865}, {"smiles": "CCN1C(=NCc2ccc(OC)cc2)N[C@@H](CCc2ccccc2)[C@H](C(=O)NCc2ccc(OC)cc2)[C@H]1C", "inhibition": 0.311}, {"smiles": "Cc1cccc(NC(=O)c2ccc3c(=O)n(CC4CCCO4)c(=S)[nH]c3c2)c1", "note": "(stereo not drawn)", "inhibition": 0.387}, {"smiles": "CC(=O)N1CC2(C)CN(C(C)=O)CC(C)(C1)C2=O", "inhibition": -1.57}, {"smiles": "O=C(Nc1ccc([N+](=O)[O-])cc1)OCCc1ccccn1", "inhibition": -0.463}, {"smiles": "O=C(c1ccc(Cl)c(S(=O)(=O)N2CCCCCC2)c1)N1CCN(c2ccc(O)cc2)CC1", "inhibition": 0.826}, {"smiles": "Clc1ccc(-c2cc(COc3ccccc3)no2)cc1Cl", "inhibition": 2.39}, {"smiles": "CCN(Cc1ccncc1)C(=O)CCc1ccccc1", "inhibition": -1.33}, {"smiles": "COc1cc(S(=O)(=O)N(Cc2cccs2)C2CC2)ccc1-n1cnnn1", "inhibition": -0.867}, {"smiles": "CCN(CC)S(=O)(=O)c1ccc(N2CCCC2)c(NS(=O)(=O)c2cccs2)c1", "inhibition": -0.858}, {"smiles": "C=CC[C@@H](CC(=O)NCCO)C(=O)N[C@H](C)COC(=O)[C@@H](CC=C)CC(=O)OC(C)(C)C", "inhibition": -0.634}, {"smiles": "Cc1ccc(NC(=O)Cc2nnc(SCC(=O)Nc3nncs3)n2C)cc1", "inhibition": 1.58}, {"smiles": "O=C(CC1Oc2ccccc2NC1=O)NCCCN1CCN(Cc2ccccc2)CC1", "note": "(stereo not drawn)", "inhibition": -0.871}, {"smiles": "CC(OC(=O)CCC(=O)c1ccccc1)C(=O)Nc1ccc(F)cc1", "note": "(stereo not drawn)", "inhibition": 0.19}, {"smiles": "CCc1ccccc1NC(=S)Nc1cc(OC)c(NC(=O)C(C)C)cc1OC", "inhibition": 0.622}, {"smiles": "Cn1c(CC2Sc3ccccc3NC2=O)nnc1SCC(=O)c1ccc(Cl)cc1", "note": "(stereo not drawn)", "inhibition": 1.26}, {"smiles": "Cc1nc(NCc2ccccc2)c(C(N)=O)c2c1COC(C)(C)C2", "inhibition": -0.415}, {"smiles": "COC(=O)/C=C(\\Oc1ccccc1)C1(O)CCCCC1", "inhibition": -0.0675}, {"smiles": "COc1ccc(C(C)NC(=O)C23CC4CC(CC(C4)C2)C3)cc1", "note": "(stereo not drawn)", "inhibition": 0.347}, {"smiles": "COc1ccc(CNC(=O)C(=O)NCC2OCCN2C(=O)c2ccc(OC)cc2)cc1", "note": "(stereo not drawn)", "inhibition": -1.77}, {"smiles": "COc1cccc(-c2ccc3c(c2)S(=O)(=O)c2cccc(C(=O)O)c2C3=O)c1OC", "inhibition": -0.479}, {"smiles": "Cc1cc(NC(=O)CCS(=O)(=O)c2ccc(F)cc2)no1", "inhibition": 1.59}, {"smiles": "COc1cccc2cc(/C(C)=N/NC(=O)c3ccco3)oc12", "inhibition": 1.34}, {"smiles": "O=C(C[n+]1cc(Br)cc2ccccc21)c1ccc(F)cc1", "inhibition": -0.457}, {"smiles": "O=C(COc1cc(Cl)c(Cl)cc1Cl)NCCc1ccccn1", "inhibition": 1.96}, {"smiles": "COc1cccc(NC(=O)Cn2c3ccccc3c3nc4n(c(=O)c32)CCS4)c1", "inhibition": 0.23}, {"smiles": "COc1ccc(N2CCN(S(=O)(=O)c3cc(Br)cnc3N)CC2)cc1", "inhibition": 1.41}, {"smiles": "COc1ccccc1NC(=O)N1CCCC1C(=O)NCc1cccs1", "note": "(stereo not drawn)", "inhibition": 0.501}]}]}
